Assay outcomes deposited in PubChem by National Center for Advancing Translational Sciences (NCATS).
Pf growth 48h: P. falciparum growth inhibition at 48 hours (one generation). P. falciparum luciferase growth in erythrocytes, 48 h. Potency, µM (highest dose often 28.7 µM), without a hit: at the top dose activity change, negative = inhibition, most hits filed as inhibitors. hit rate 5.9% among 310,000; further: on the % scale 0 is the no-effect control and ±100 the full control effect
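Luciferase-expressing P. falciparum in infected erythrocytes (2% hematocrit, 0.1% parasitemia final) in RPMI 1640/0.5% Albumax were exposed to compound for 48 hours at 37 C, 5% CO2; growth read as luminescence.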
SARS PLP yeast: blocks SARS-CoV papain-like protease in a yeast assay | S. cerevisiae expressing SARS-CoV PLpro, growth rescue | Potency, µM (doses to about 32.9 µM), for inactives: at the top dose activity, positive = growth rescue, most hits filed as activators | hit rate 0.19% among 330,000 | AID 485353; calls by dose curve; further: 0% is about no effect; nearly all actives have a fitted effect of over 55% in size
NS1 inh: inhibitors of influenza NS1 protein function. Potency, µM (highest dose often 46.1 µM), for inactives: at the highest dose activity, positive = more growth. hit rate 0.4% among 270,000; calls by dose curve; further: actives are rising curves; nearly all actives have a fitted effect of over 50% in size
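Compounds were scored for reversing the slow growth caused by influenza A NS1 in S. cerevisiae, measured by optical density at 600 nm. Assay medium contained 2% galactose at pH 6.0; NS1-free yeast of the same strain were the positive control.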
Pf growth 96h: inhibits malaria parasite growth, 96 h | P. falciparum luciferase reporter growth, 96 h | Potency, µM (titrated, usually from 28.7 µM), inactives show at the highest dose activity change, negative = inhibition, most hits filed as inhibitors | hit rate 6.9% among 320,000; further: on the % scale 0 is the no-effect control and ±100 the full control effect
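Two-generation exposure (96 h) targets delayed-death phenotype. Reporter parasites carrying integrated firefly luciferase, in red cells at 2% hematocrit and 0.05% parasitemia final, kept at 37 C, 5% CO2; luminescence loss indicates inhibition.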
The depositor's hits bear a star; ? = inconclusive; . = no result shown; [ ] = another dose, or the depositor's remark. An excerpt weighted towards active compounds, which were near 10% of everything screened. Unless noted, the call rests on the fitted dose curve; in most records, active means well fitted inhibition curve with a large enough effect; inconclusive means small, poorly fitted or top-dose-only effect, or another doubt; inactive means no such curve, though single readings can be large or run the other way. Potency means the concentration at half of the fitted maximal effect.

SMILES	Pf growth 48h	SARS PLP yeast	NS1 inh	Pf growth 96h
COc1ccc(C(=O)OCC(=O)NC(=O)NCc2ccccc2)cc1[N+](=O)[O-]	5%	-1%	.	-14%
CC(C)n1c(O)c(N=NC(=O)Cc2csc(N3CCOCC3)n2)c2ccccc21	13µM*	-2%	.	?
CN1/C(=C\C=N\O)C(C)(C)c2ccccc21	16%	-5%	.	-9%
COc1ccc(OC)c(C(=O)N/N=C/c2ccccn2)c1	79%	-6%	-21%	9%
Cc1ccccc1-c1cc(C(=O)NCc2ccc(OC(F)(F)F)cc2)nn1CC1CC(c2cccc([N+](=O)[O-])c2)=NO1 (configuration not stated)	.	-1%	.	.
CCOc1ccc(NC(=O)CCc2nnc3ccc(N4CCC(C)CC4)nn23)cc1	9.3µM*	1%	-8%	?
CC[C@H](C)C(C(=O)N1CCN(C(=O)OC(C)(C)C)CC1)n1cc(C(Cc2ccc(O)cc2)NC(=O)OC(C)(C)C)nn1 (some centres not stated)	?	1%	1%	1.7µM*
CCCCn1c(=O)c2c(O)cc(=O)oc2c2ccccc21	42%	-5%	-76%	?
Cc1nnc(C)c2c(C)n(C(C)c3ccccc3)c(C)c12 (configuration not stated)	8.3µM*	12%	-1%	-8%
N#C/C(=C\c1c(N2CCN(c3ccccc3)CC2)nc2ccccn2c1=O)S(=O)(=O)c1ccccc1	-5%	-11%	-3%	?
COC(=O)NNC(=O)COc1ccc2ccccc2c1Br	12%	-5%	-5%	57%
CCCCn1c(N)c(N(CC(C)C)C(=O)CSCC(=O)Nc2cccc(C)c2)c(=O)[nH]c1=O	12µM*	1%	.	?
CCCn1c(SCC(=O)NC2CCCCC2)nnc1-c1ccco1	-12%	8%	6%	-6%
CCN(CC)C(=O)c1[nH]cnc1C(=O)NCC(=O)OCc1ccccc1	-4%	0%	0%	0%
CCN1CCN(C(c2ccccc2)c2nnnn2Cc2ccc3c(c2)OCO3)CC1 (configuration not stated)	22%	1%	-2%	19%
O=C(CN(Cc1ccco1)Cc1cccs1)N1CCN(S(=O)(=O)c2cccc(F)c2)CC1	13µM*	10%	.	?
COc1ccc2nc(SCC(=O)N3CCN(c4ccc(F)cc4)CC3)c(C#N)cc2c1	?	4%	27%	15µM*
OCCCNc1ccccc1	-5%	.	.	5%
O=C1[C@H]2[C@@H](c3ccc(F)cc3)N3C(=O)N(c4ccc(Br)cc4)C(=O)[C@@]3(Cc3ccccc3)[C@H]2C(=O)N1C1CCCCC1	3.3µM*	9%	?	3.7µM*
CCN(CC)c1ccc(S(=O)(=O)N2CCCCC2)cc1NC(=O)C1CCC1	?	-4%	.	?
COc1cc(C(CCN2CCOCC2)c2c(OC)cc(OC)c3c(-c4ccccc4)cc(=O)oc23)cc(OC)c1OC (configuration not stated)	.	3%	.	.
Fc1cccc(F)c1-n1c(CN2CCOCC2)csc1=S	13%	0%	.	-22%
CCOC(=O)Cc1csc(NC(=O)Nc2ccc(OC(F)(F)F)cc2)n1	12µM*	0%	3%	9.3µM*
O=C(OCC(=O)N1CCN(C(=O)c2ccco2)CC1)c1ccccc1OCc1ccccc1	-8%	7%	-70%	12µM*
Cc1ccc(C(C(=O)NC2CCCCC2)N2CCC3(CC2)OCCO3)cc1 (configuration not stated)	?	4%	-5%	?
SMILES	Pf growth 48h	SARS PLP yeast	NS1 inh	Pf growth 96h
NC1=NC2(CCCCC2)N(c2ccc(F)cc2)C(N)=N1	13µM*	4%	-7%	-3%
COc1cc2ccccc2cc1C(=O)N1CCCC(C(F)(F)F)C1 (configuration not stated)	0.52µM*	-2%	.	0.47µM*
COc1ccc2c(c1)C(=O)CC(c1ccccc1F)O2 (configuration not stated)	-5%	-14%	-3%	6%
CCc1ccccc1N(C)S(=O)(=O)c1ccc(-c2cc(C)no2)s1	?	1%	2%	?
COc1cccc(CC(=O)Nc2cc(S(=O)(=O)N3CCOCC3)ccc2OC)c1	-11%	-4%	.	?
CCSc1nc2c(c(=O)n(C)c(=O)n2C)n1Cc1ccc(Cl)cc1	.	.	-4%	.
Cc1ccc2c(c1)[C@@H]1CN(C)CC[C@@H]1N2S(=O)(=O)c1ccc([N+](=O)[O-])cc1	?	-3%	-5%	?
COc1cccc(C(=O)NC2CC3CCCC(C2)N3CC(=O)Nc2ccccc2)c1 (configuration not stated)	5.2µM*	10%	-16%	?
CN1CCCN(Cc2nc(-c3cccc(C(F)(F)F)c3)no2)CC1	-2%	-2%	-1%	12µM*
CCOC(=O)c1cc(-c2ccc(N3CCOCC3)cc2)nn1-c1ccccc1	?	22%	-5%	?
O=C(CCS(=O)(=O)c1ccc(Br)cc1)Nc1ccc2c(c1)OCO2	1%	6%	-1%	0.47µM*
C=CCNc1nc(N)c([N+](=O)[O-])c(N2CCCCCC2)n1	-10%	-1%	-56%	-2%
Cc1nc(-c2ccccc2)sc1-c1n[nH]c(=S)n1C	32%	-4%	-5%	?
COc1ccc(CC(=O)NCC2(c3ccc(OC)c(OC)c3)CCCC2)cc1	-6%	0%	2%	1%
COc1ccccc1C(=O)NCCSCc1c(F)cccc1Cl	?	-7%	-42%	10µM*
Cc1cc(/C=C2\C(=N)N3N=C(C(C)C)SC3=NC2=O)c(C)n1-c1ccccc1	-2%	-4%	.	12µM*
COC(=O)c1cccc(N(C(=O)c2ccco2)C(C(=O)NC2CCCC2)c2ccc(N3CCOCC3)cc2)c1 (configuration not stated)	10µM*	-2%	-7%	32%
NS(=O)(=O)c1ccc(CCNC(=O)C(=O)c2cn(CC(=O)N3CCOCC3)c3ccccc23)cc1	9%	9%	12%	-20%
CCC(=N\NC(=O)COc1ccccc1OC)/C(CC)=N/NC(=O)COc1ccccc1OC	9.3µM*	-7%	.	?
OCCC1CN(Cc2cccc3nccnc23)CCN1C1CCCC1 (configuration not stated)	15%	1%	4%	13µM*
Cc1cc2cc(C#N)c(NCCNC(=S)NCCCN3CCOCC3)nc2cc1C	13µM*	4%	13%	223%
N#CCn1cc(/C=N/NC(=O)c2cc3c(ccc4ccccc43)o2)c2ccccc21	9.3µM*	1%	12%	12µM*
CCCCCCCn1c2c(c(=N)c3c1CCC3)CCCC2	0.29µM*	13%	-38%	6%
NC12CC3CC(C1)CC(CO)(C3)O2	0%	3%	0%	8.3µM*
O=C(Nc1cccc(Cl)c1N1CCCC1)c1cccc(-c2cc3ccccc3oc2=O)c1	?	3%	11%	55%
O=C(/C=C/c1ccccc1[N+](=O)[O-])NC1CCCC1	38%[5.75 µM]	0%	-2%	-3%
O=C1c2ccccc2C(=O)N1OCc1c(F)cccc1Cl	26%	0%	-4%	33%
CC(C)CNC(=O)c1c(N)n(/N=C/c2ccccn2)c2nc3ccccc3nc12	?	-1%	8%	19%
CCNC(=O)NC(=O)CSc1ccc(S(=O)(=O)N2CCOCC2)cn1	.	-3%	.	.
